Test results as given in PubChem BioAssay AID1259319 (Sanford-Burnham Center for Chemical Genomics, 2017).
About 1,800 (60%) of roughly 3,000 compounds were called active. So high a share suggests a set chosen from earlier hits. These entries were drawn from the full list. Values without a mark were called inactive.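 Rule for the calls: active = activation at or above a set limit, or at least 3 SD above the negative control mean; inactive = the rest.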

What follows are molecules tested against Nuclear receptor subfamily 1 group D member 1 (Homo sapiens) (UniProt P20393) (assay: Rev-erbα–DNA interaction modulation, retest – biochemical, FITC-DNA, fluorescence polarization, single point, confirmation (AID 1259319;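 note: 0% = 35 nM protein with DMSO and 100% = 750 nM protein high control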)). Settings: Rev-erb alpha FITC-DNA binding, 90 min, at 25 µM, hits give high values.
Chain of Nuclear receptor subfamily 1 group D member 1 (Homo sapiens) (P20393 whole entry, looked up): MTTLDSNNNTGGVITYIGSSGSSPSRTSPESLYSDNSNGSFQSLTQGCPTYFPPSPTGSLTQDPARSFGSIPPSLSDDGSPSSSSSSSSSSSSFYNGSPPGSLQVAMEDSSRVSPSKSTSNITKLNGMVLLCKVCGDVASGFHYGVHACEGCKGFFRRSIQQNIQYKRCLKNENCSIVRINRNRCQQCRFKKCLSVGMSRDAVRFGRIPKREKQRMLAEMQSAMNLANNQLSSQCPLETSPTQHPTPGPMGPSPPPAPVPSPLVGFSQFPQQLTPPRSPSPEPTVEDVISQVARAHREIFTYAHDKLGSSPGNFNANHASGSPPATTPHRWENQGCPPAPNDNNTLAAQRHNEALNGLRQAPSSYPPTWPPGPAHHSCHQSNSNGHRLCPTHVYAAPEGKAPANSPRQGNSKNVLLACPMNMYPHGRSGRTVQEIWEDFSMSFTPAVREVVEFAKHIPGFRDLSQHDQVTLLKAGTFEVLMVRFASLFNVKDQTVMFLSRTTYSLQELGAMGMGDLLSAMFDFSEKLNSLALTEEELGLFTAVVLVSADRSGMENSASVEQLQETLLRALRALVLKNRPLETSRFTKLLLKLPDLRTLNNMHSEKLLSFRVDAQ
With `COc1ccccc1N=Nc1c(O)[nH]c(=S)[nH]c1=O` the activation was 41% (active). `COC(=O)CN(CCCl)P1(=O)OCCCN1CCCl` (configuration not stated) was tested, and the activation was -6.07%.
